# Test results reported in PubChem BioAssay (NCI).
# This is part of a sample that, as a whole, favours compounds with a hit. Of some 79,000 tested, about 15% had one in any assay. A number with no mark means an inactive call. Activity calls are given as the source filed them. Rule as the data show it: active = growth inhibition above about 70%; inactive = the rest.
# Assay: NCI Yeast Anticancer Drug Screen. Data for the bub3 strain (AID 167)
# Conditions: S. cerevisiae bub3 mutant strain, at 50.0 µM, stronger effect = higher value
# How it was run: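 Part of a panel of yeast mutants defective in DNA damage repair or cell cycle regulation. Each strain is grown with compound, and inhibition is calculated relative to solvent-treated cultures.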
row,Structure (SMILES),growth inhibition
1,O=C(NSNc1ccccc1)c1ccccc1,-0.6%
2,COC(OC)(c1ccccc1)c1ccccc1,-40.6%
3,COC(=O)Cc1ccc2c(c1)Sc1ccc(CC(=O)OC)cc1N2C,34.7%
4,O=C(NCCCl)NCc1cccc2c1CCCC2,-3.1%
5,NCCNC(=O)c1ccccc1,-7.95%
6,NC(CCC(=O)NC1(C(=O)O)C2CC3CC(C2)CC1C3)C(=O)O (stereo not given),-4.4%
7,O=C(CC(O)(C(F)(F)Cl)C(F)(F)Cl)c1cccc([N+](=O)[O-])c1,61%
8,CC(=O)Nc1ccc(/C=N/NC(N)=O)cc1,-0.7%
9,CC1(C)OC2OC(C(O)COC(=O)c3ccccc3)C(Cl)C2O1 (stereo not given),14.2%
10,Cc1ccc(C2[C@H]3C(=O)N(c4ccc(Cc5ccc(N6C(=O)[C@@H]7ON(c8ccccc8)C(c8ccc(C)cc8)[C@@H]7C6=O)cc5)cc4)C(=O)[C@H]3ON2c2ccccc2)cc1 (stereo not given in full),-5.75%
11,CN(C)CCOc1cccc(OCCN(C)C)n1,9.35%
12,Cc1ccc(-c2cc(-c3ccco3)nc(N)n2)o1,5.45%
13,N#CCCOCC(COCCC#N)(COCCC#N)COCCC#N,-12.9%
14,CCC(CC)c1ccc2ccccc2c1,-6.55%
15,COC1C=CC2OC(c3ccccc3)OCC2O1 (stereo not given),10%
16,Clc1ccc(N=Nc2ccccc2)cc1,1.7%
17,COc1ccc(/C=C2\N=C(c3ccccc3)N(Nc3nnc(NN4C(=O)/C(=C/c5ccc(OC)cc5)N=C4c4ccccc4)c4ccccc34)C2=O)cc1,-21.4%
18,Cc1ccc(S(=O)(=O)N2CCCCC2)cc1,-6.75%
19,CC(=O)Oc1ccc(OC(C)=O)c2cc3ccccc3cc12,-12.8%
20,Cc1ccc(N2C(=O)/C(=C/c3ccc(N(CCC#N)CCC#N)cc3C)N=C2c2cc([N+](=O)[O-])ccc2Cl)cc1,30.4%

row,Structure (SMILES),growth inhibition
1,CC1=[N+]([O-])C2(CCCC2)N(O)C1(C)C,-6.25%
2,COC(=O)c1ccccc1C1CN=NC12Cc1cccc(C)c1C2=O (stereo not given),28.9%
3,COC(=O)c1nc(N)nc(C(=O)OC)c1C(=O)c1c(C)[nH]c2ccccc12,-28.4%
4,COC1(c2ccccc2)N=C(c2ccc([N+](=O)[O-])cc2)OC1(C)C (stereo not given),-4.85%
5,NC(=O)c1ccc(Cl)cc1C(N)=O,-0.05%
6,CC1SC2(C(=O)Nc3ccccc32)N(c2ccc(Cl)cc2)C1=O (stereo not given),60.5%
7,COC/N=C(\NC#N)NCOC,-11.7%
8,Nc1cccc2c1C(=O)c1cccc(Nc3ccc4c(c3)C(=O)c3ccccc3C4=O)c1C2=O,-14.2%
9,CCc1cc(Cl)c(O)c(Cl)c1,17.5%
10,CN(C)c1ccc(/C=c2\[nH]c(=O)/c(=C\c3ccc(N(C)C)cc3)[nH]c2=O)cc1,-8.55%
11,COc1cc(CCl)c(OC)cc1Cl,13.6%
12,COC(=O)c1c(O)ccc(O)c1C(=O)OC,-6.4%
13,O=C(CC(=O)N1N=C(n2ccc3ccccc32)CC1c1ccccc1)Nc1ccccc1Cl (stereo not given),-2.1%
14,CCN(CC)CCCC(C)Nc1ccnc2ccc3nn(C)nc3c12 (stereo not given),-14%
15,OCCN(CCO)c1nc(N(CCO)CCO)nc(N(CCO)CCO)n1,17.2%
16,COC1=NCc2ccccc2-c2ccccc21,27.5%
17,COC1CCCC2CC3=C(CCCC3)OC21 (stereo not given),-14%
18,COc1ccc2cc1Oc1ccc(cc1)CC1=NCCc3cc(OC)c(OC)c(c31)Oc1cc3c(cc1OC)CCN(C)C3C2 (stereo not given),3.15%
19,COc1ccc(C=O)c(C(=O)O)c1OC,-20.2%
20,C=CC1(c2ccc3ccccc3c2)OCC(CC)(CC)CO1,7.75%

# Assay: NCI Yeast Anticancer Drug Screen. Data for the mlh1 rad18 strain (AID 175)
# Conditions: S. cerevisiae mlh1 rad18 strain growth inhibition; at 50.0 µM; stronger effect = higher value
# How it was run: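 Cells of a genetically altered yeast strain, deficient in DNA damage repair, were treated with compound. Their growth was then compared with that of vehicle-treated cultures to give inhibition.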
row,Structure (SMILES),growth inhibition
1,O=C(NSNc1ccccc1)c1ccccc1,-4.05%
2,COC(OC)(c1ccccc1)c1ccccc1,-18.6%
3,COC(=O)Cc1ccc2c(c1)Sc1ccc(CC(=O)OC)cc1N2C,-36.3%
4,O=C(NCCCl)NCc1cccc2c1CCCC2,-24.2%
5,NCCNC(=O)c1ccccc1,4.65%
6,NC(CCC(=O)NC1(C(=O)O)C2CC3CC(C2)CC1C3)C(=O)O (stereo not given),4.85%
7,O=C(CC(O)(C(F)(F)Cl)C(F)(F)Cl)c1cccc([N+](=O)[O-])c1,95.8% (active)
8,CC(=O)Nc1ccc(/C=N/NC(N)=O)cc1,9.35%
9,CC1(C)OC2OC(C(O)COC(=O)c3ccccc3)C(Cl)C2O1 (stereo not given),39.3%
10,Cc1ccc(C2[C@H]3C(=O)N(c4ccc(Cc5ccc(N6C(=O)[C@@H]7ON(c8ccccc8)C(c8ccc(C)cc8)[C@@H]7C6=O)cc5)cc4)C(=O)[C@H]3ON2c2ccccc2)cc1 (stereo not given in full),-10.8%
11,CN(C)CCOc1cccc(OCCN(C)C)n1,8.7%
12,Cc1ccc(-c2cc(-c3ccco3)nc(N)n2)o1,1.75%
13,N#CCCOCC(COCCC#N)(COCCC#N)COCCC#N,-2.25%
14,CCC(CC)c1ccc2ccccc2c1,-11.4%
15,COC1C=CC2OC(c3ccccc3)OCC2O1 (stereo not given),-1.65%
16,Clc1ccc(N=Nc2ccccc2)cc1,5.25%
17,COc1ccc(/C=C2\N=C(c3ccccc3)N(Nc3nnc(NN4C(=O)/C(=C/c5ccc(OC)cc5)N=C4c4ccccc4)c4ccccc34)C2=O)cc1,4.35%
18,Cc1ccc(S(=O)(=O)N2CCCCC2)cc1,-20.5%
19,CC(=O)Oc1ccc(OC(C)=O)c2cc3ccccc3cc12,-19.8%
20,Cc1ccc(N2C(=O)/C(=C/c3ccc(N(CCC#N)CCC#N)cc3C)N=C2c2cc([N+](=O)[O-])ccc2Cl)cc1,19.9%

row,Structure (SMILES),growth inhibition
1,CC1=[N+]([O-])C2(CCCC2)N(O)C1(C)C,12.8%
2,COC(=O)c1ccccc1C1CN=NC12Cc1cccc(C)c1C2=O (stereo not given),52.6%
3,COC(=O)c1nc(N)nc(C(=O)OC)c1C(=O)c1c(C)[nH]c2ccccc12,-25.6%
4,COC1(c2ccccc2)N=C(c2ccc([N+](=O)[O-])cc2)OC1(C)C (stereo not given),-4.8%
5,NC(=O)c1ccc(Cl)cc1C(N)=O,-2.25%
6,CC1SC2(C(=O)Nc3ccccc32)N(c2ccc(Cl)cc2)C1=O (stereo not given),10.7%
7,COC/N=C(\NC#N)NCOC,23.2%
8,Nc1cccc2c1C(=O)c1cccc(Nc3ccc4c(c3)C(=O)c3ccccc3C4=O)c1C2=O,32.9%
9,CCc1cc(Cl)c(O)c(Cl)c1,19%
10,CN(C)c1ccc(/C=c2\[nH]c(=O)/c(=C\c3ccc(N(C)C)cc3)[nH]c2=O)cc1,16.2%
11,COc1cc(CCl)c(OC)cc1Cl,-28.4%
12,COC(=O)c1c(O)ccc(O)c1C(=O)OC,-21.6%
13,O=C(CC(=O)N1N=C(n2ccc3ccccc32)CC1c1ccccc1)Nc1ccccc1Cl (stereo not given),5.45%
14,CCN(CC)CCCC(C)Nc1ccnc2ccc3nn(C)nc3c12 (stereo not given),-14.3%
15,OCCN(CCO)c1nc(N(CCO)CCO)nc(N(CCO)CCO)n1,19.6%
16,COC1=NCc2ccccc2-c2ccccc21,-28.9%
17,COC1CCCC2CC3=C(CCCC3)OC21 (stereo not given),-13.5%
18,COc1ccc2cc1Oc1ccc(cc1)CC1=NCCc3cc(OC)c(OC)c(c31)Oc1cc3c(cc1OC)CCN(C)C3C2 (stereo not given),9.4%
19,COc1ccc(C=O)c(C(=O)O)c1OC,-3.7%
20,C=CC1(c2ccc3ccccc3c2)OCC(CC)(CC)CO1,21.5%
